HT1080NT lethal: kills 2HG-producing HT-1080-NT fibrosarcoma cells; HT-1080-NT fibrosarcoma viability, CellTiter-Glo ATP luminescence, 48 h; Potency, µM (series often up to 46.1 µM), for inactives: at the highest dose activity, negative = less viability, most hits filed as cytotoxic; 360,000 compounds, 1.6% hits; AID 686970;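 further: NT is the 2HG producing partner of a matched IDH1 knockdown line; 0% = DMSO-treated cells and -100% = media-only wells without cells; nearly all actives have a fitted effect of over 55% in size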
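Luminescent CellTiter-Glo readout after 48 hours of compound exposure at 37 degrees C defined viability of HT-1080-NT cells. Activity was normalized to DMSO wells and cell-free media wells; concentration-response curves were fitted and assigned curve classes.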
SW480 rereplic: inducers of DNA re-replication in SW480 colon cancer cells | SW480 DNA re-replication, Hoechst DNA content imaging, 48 h | Potency, µM (top dose mostly 46.1 µM), for inactives: at the highest dose re-replication activation, hits mostly activators | 340,000 compounds, 1.8% hits | AID 624297; further: % of control where 0% means no effect; nearly all actives have a fitted effect of over 55% in size
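Compounds, transferred as 23 nL by pin tool, were incubated with cells for 48 hr; DNA content per nucleus was then quantified by Hoechst staining and fluorescence plate imaging.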
MCF10A rereplic: DNA re-replication induction in MCF 10a cells. MCF 10A DNA re-replication, Hoechst nuclear intensity, 48 h. Potency, µM (titrated, usually from 46.1 µM), for the others: at the top dose activity, positive = re-replication, hits mostly activators. 350,000 compounds, 2.9% hits. AID 624296; further: % of control where 0% means no effect; nearly all actives have a fitted effect of over 50% in size
HT1080 IDH1KD tx: kills HT-1080 cells with IDH1 knockdown; HT-1080 IDH1 knockdown viability, ATP luminescence, 48 h; Potency, µM (series often up to 46.1 µM), for the others: top-dose activity, negative = toxicity, actives largely listed as cytotoxic; 360,000 compounds, 2% hits;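 further: 0% = DMSO wells and -100% = cell-free medium wells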
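% activity derives from luminescence (CellTiter-Glo), normalised to DMSO and no-cell wells. HT-1080-IDH1KD cells, 750/well, had 48 h compound exposure at 37 °C.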
KB-V1 cytotox: kills drug-selected multidrug resistant KB-V1 cells | KB-V1 MDR cells viability, CellTiter-Glo, 72 h | Potency, µM (series often up to 46.1 µM), most hits filed as cytotoxic | 400,000 compounds, 3.4% hits | AID 1347076; further: on the % scale 0 is the no-effect control and ±100 the full control effect; nearly all actives have a fitted effect of over 60% in size
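Cells of the MDR subline KB-V1 are plated, dosed with compound at multiple concentrations, and incubated 72 h at 37 degrees C; CellTiter-Glo is then added and luminescence read after 10 min.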
KB-3-1 cytotox: kills parental KB-3-1 adenocarcinoma cells. KB-3-1 viability, CellTiter-Glo ATP luminescence, 72 h. Potency, µM (series often up to 46.1 µM), hits mostly cytotoxic. 400,000 compounds, 1.4% hits. AID 1347075; further: on the % scale 0 is the no-effect control and ±100 the full control effect; nearly all actives have a fitted effect of over 60% in size
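Multi-concentration cytotoxicity screen in KB-3-1 cells grown in DMEM lacking phenol red with 10% FBS. After 72 h at 37 °C with compound, ATP-dependent luminescence was recorded.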
* hit, by the source's call; i = inactive; ? = inconclusive; . = no result shown; ! = a repeat was not active; [ ] = another dose, or the depositor's remark. Only some compounds are listed: those with a hit (about 7.9% of all), similar ones and a draw of the others. The call rests on the fitted dose curve; in most records, active means well fitted curve in the direction sought with a large enough effect; inconclusive means small, poorly fitted or top-dose-only effect, or another doubt; inactive means no such curve, though single readings can be large; an effect the other way counts as inactive or inconclusive. Potency means the concentration at half of the fitted maximal effect.

SMILES | HT1080NT lethal | SW480 rereplic | MCF10A rereplic | HT1080 IDH1KD tx | KB-V1 cytotox | KB-3-1 cytotox
O=C(CSc1nnc(SCc2ccc(Cl)cc2)s1)N/N=C/c1c[nH]c2ccccc12 | ? | ? | ? | 18µM* | ? | ?
O=C1C(C=NCc2ccncc2)=C(O)c2ccccc21 | -2% | -8% | 0% | -9% | i | i
CC(C)[C@@H](CO)NC(=O)c1ccc2c3n(nc2c1)-c1ccccc1CO3 | ? | -6% | -1% | ? | i | i
C[n+]1cc2c3c(ccc2c2ccc4cc5c(cc4c21)OCO5)OCO3 | 2.5µM* | -2% | 17% | 1.4µM* | . | .
COc1cc2sc3ccc(-c4ccc(CN5CCOCC5)cc4)cc3c(=O)c2cc1OC | 20% | 23% | 6.5µM* | 19% | 13µM* | ?
Oc1ccc(/C=N/N=C(c2ccccc2)c2ccccc2)c(O)c1O | -15% | -2% | 21µM* | ? | i | ?
Cc1cc(Br)ccc1OCCCCNC(C)(C)C | 13µM* | 3% | 0% | ? | i | ?
O=c1[nH]c(S)nc2sc3c(c12)CCCC3 | -12% | 0% | ? | -5% | i | i
O=C(c1ccccc1)c1ccc(-c2ccc(O)cc2)cc1 | 18µM* | 16µM* | 23µM* | ? | ? | ?
CON(C)S(=O)(=O)c1cccc(C(=O)Nc2cccc(S(=O)(=O)NC3=NCCCCC3)c2)c1 | -2% | -25% | 5% | -2% | i | ?
C[C@H](NC(=O)c1ccco1)C(=O)Nc1nc(-c2ccccn2)cs1 | -2% | ? | 2% | -26% | 4.1µM* | i
Cn1c(=O)n(CCc2ccccc2)c(=O)c2c1nc1n2CCCN1CCc1ccccc1 | 23µM* | ? | 21µM* | 29µM* | 23µM* | i
COc1cc(N(C)C)ccc1C=c1c2ccccc2n2c1cc(-c1ccccc1)[n+]2C | ? | ? | 8% | 12µM* | ? | 1µM*
COc1ccc(NC(=S)NC23CN4CN(CN(C4)C2)C3)cc1 | 3% | 0.52µM* | -4% | 0% | i | i
O=C1C(=O)N(CNc2ccccn2)c2ccccc21 | ? | 12µM* | 7.3µM* | -22% | i | ?
CC(C)c1ccc(NC(=O)CSc2nnc(-c3ccccn3)n2C)cc1 | 2% | -13% | -2% | 13% | 5.2µM* | i
CCn1c(-c2cc(Br)ccc2O)n[nH]c1=S | 0% | 14% | -46% | -23% | i | i
Cc1ccc(-n2nc(C(=O)N(C)c3ccc(C)c(C)c3)c3c4ccccc4n(C)c3c2=O)cc1 | . | . | . | . | i | i
CNC(=O)C1CCN(C(=O)N2CC(C)Oc3ccc(Cl)cc32)CC1 (stereo not given) | . | . | . | . | i | i
O=S(Cc1ccc(Cl)cc1)CC(O)COCc1ccc(Cl)cc1 (stereo not given) | -4% | -7% | -10% | -21% | 16µM* | i
CCN1c2ccccc2-c2nc(SCC(=O)Nc3ccc(C)c(Cl)c3)ncc2S1(=O)=O | . | . | . | . | i | i
COC(=O)c1ccc(NC(=O)NCCn2nnc3cc(S(=O)(=O)N(C)C)ccc32)cc1 | . | . | . | . | i | i
COc1ccccc1CN(Cc1cc2cc(C)ccc2[nH]c1=O)Cc1nnnn1Cc1ccco1 | ? | 5% | 22% | -1%[9.24 µM] | 18µM* | ?
Cc1nc2ccccc2c(=O)n1/N=C/c1ccc(N(C)C)cc1 | 14% | -3% | 11% | 3% | i | i
COc1cccc(C=C(C(C)=O)C(=O)c2ccccc2)c1 | ? | . | . | 16µM* | ? | ?
SMILES | HT1080NT lethal | SW480 rereplic | MCF10A rereplic | HT1080 IDH1KD tx | KB-V1 cytotox | KB-3-1 cytotox
CC(=O)c1sc2c(c1C)c(=O)n(-c1ccc(Cl)cc1)c(=O)n2Cc1ccc(Cl)cc1 | . | . | . | . | ? | i
COC(=O)c1ccccc1S(=O)(=O)N(Cc1ccco1)Cc1cc2cc(OC)ccc2[nH]c1=O | -1% | 0% | -2% | -22% | 8.2µM* | i
CCN(Cc1ccccc1)C(=O)C1CCN(c2ncnc3c2nc2n3CCCCC2)CC1 | -1% | 0% | 15% | -17% | i | i
COc1ccc(CCN2C(=O)CSC2=S)cc1OC | ? | 15µM* | 12µM* | 23µM* | 5.8µM* | 6.5µM*
CCCc1cc(-c2ccc(O)c(OCC)c2)c(C#N)c(N)n1 | -17% | 3% | 1% | ? | ? | ?
O=C(Nc1ccc2oc(-c3ccccc3)nc2c1)c1ccncc1 | -11% | -1% | 7% | -19% | 8.2µM* | ?
CC(=O)c1c(C)nn(CC(O)COc2ccc3c(c2)CCC3)c1C (stereo not given) | ? | 7% | -2% | -13% | 10µM* | i
COc1ccc(-c2cc(-c3ccccc3O)[nH]n2)cc1 | ? | 0% | ? | ? | i | i
Cc1nn(CC(=O)NC2CC2)c(=O)c2cc3ccccc3n12 | . | . | . | . | i | i
Cc1oc(-c2cc(Cl)cc(Cl)c2)cc1C(=O)NCCc1ccccc1 | -10% | -3% | 15µM* | -1% | ? | i
O=C(NCc1ccc2c(c1)CCN2C(=O)c1ccc(Cl)cc1)c1cccc(F)c1 | . | . | . | . | i | i
CC(=O)Nc1nn(C)c2nc3cc(C)ccc3cc12 | 0% | 12% | 7% | -1% | i | i
O=C(c1ccc(-c2ccccc2Cl)o1)N1CCN(S(=O)(=O)c2cccs2)CC1 | -11% | 23% | ? | -9% | 21µM* | i
Cc1cccc2sc(NNC(=O)c3ccc(S(=O)(=O)N4CCc5ccccc5C4)cc3)nc12 | ? | 4.1µM* | ? | 16µM* | i | 5.8µM*
COCCNC(=O)CSc1nc(-c2ccccc2C)nc2c1c(=O)n(C)c(=O)n2C | . | . | . | . | i | i
CCCCCCc1cc2cc(-c3nnc(-c4ccccc4O)o3)c(=O)oc2cc1O | -2% | 2.3µM* | 0.73µM* | 0% | 13µM* | ?
Cc1cccn2cc(-c3cccc(NC(=O)C(C)C)c3)nc12 | . | . | . | . | i | i

Screening results as filed in PubChem.
